Some test systems named below: NCI-H23 lung; NCI-H226 lung; NCI-H322M lung; HOP-62 NSCLC; NCI-H460 lung; HOP-92 NSCLC; NCI-H522 lung; A549/ATCC NSCLC; 786-0 renal; COLO 205 colon; DU-145 prostate; K-562 leukemia; MALME-3M melanoma; MDA-MB-231 breast; SF-268 CNS; SF-295 CNS; SF-539 CNS; UACC-257 melanoma; M14 melanoma.
Common to all, as to assay: NCI-60 one-dose screen, 48 h (100 = growth as untreated, 0 = no growth, -100 = all killed)
Common to all, as to conditions: 10 µM unless noted

This is part of a sample that, as a whole, favours compounds with a hit. Of some 83,000 tested, about 20% had one in any assay.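 The test compound was applied at a single concentration to cells in 96-well plates for 48 hours, and percent growth was recorded.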 A number with no mark means an inactive call. Calls of active or inactive are those of the source. The calls were made as follows: active = growth percent below 10; inactive = the rest.

With `Cc1ccc2nc3c(cc2c1)CSc1nnc(-c2ccc[nH]c2=S)n1N3`, the growth with NCI-H23 lung is 98.6%; with NCI-H226 lung it was 91.5%; in the test with NCI-H322M lung, 99.9%; in the test on HOP-62 NSCLC, 95.8%; with NCI-H460 lung it was 99.2%; with HOP-92 NSCLC, 102%. Moreover, the growth in the test on NCI-H522 lung is 83.7%; in the test on A549/ATCC NSCLC, 99.7%; with 786-0 renal it was 98.7%; in the test with COLO 205 colon it was 110%; with DU-145 prostate, 113%; in the test on K-562 leukemia, 93%. Also, the growth with MALME-3M melanoma was 97.7%; in the test on MDA-MB-231 breast, 93.4%; in the test with SF-268 CNS, 89.5%; with SF-295 CNS, 108%; in the test on SF-539 CNS, 97.3%; in the test with UACC-257 melanoma, 103%. The growth in the test on M14 melanoma was 93%.

With `CC(=O)OCC(=O)[C@@]1(O)CC[C@H]2[C@@H]3CC(=C(Br)Br)C4=CC(=O)CC[C@]4(C)[C@H]3C(=O)C[C@@]21C`, the growth in the test with NCI-H23 lung was 88.6%; with NCI-H226 lung, 92.1%; in the test on NCI-H322M lung it was 88.5%; in the test on HOP-62 NSCLC it was 71.9%; with NCI-H460 lung, 103%; in the test with HOP-92 NSCLC it was 87.3%. For the same compound, the growth was 66.6% in the test with NCI-H522 lung; 65.1% with A549/ATCC NSCLC; 85.1% with 786-0 renal; 99.5% with COLO 205 colon; 107% with DU-145 prostate; 102% with K-562 leukemia. Moreover, the growth with MALME-3M melanoma is 98.3%; in the test on MDA-MB-231 breast it was 86%; with SF-268 CNS, 89.8%; with SF-295 CNS, 76.7%; in the test with SF-539 CNS it was 98.4%; in the test on UACC-257 melanoma, 67.6%. In the test on M14 melanoma, the growth is 82.3%.

Consider `O=C(O)C(/C=C/c1ccco1)=N\Nc1nc(-c2ccc(Cl)cc2)cs1`, for which the growth was 57.7% in the test with NCI-H23 lung; 84% in the test with NCI-H226 lung; 68.5% in the test with NCI-H322M lung; 46.4% with HOP-62 NSCLC; 37.6% in the test on NCI-H460 lung; 51.8% in the test on HOP-92 NSCLC. Moreover, the growth was 39.4% with NCI-H522 lung; 51.4% in the test on A549/ATCC NSCLC; 51.8% in the test with 786-0 renal; 94.6% in the test with COLO 205 colon; 70.1% in the test on DU-145 prostate; 65.7% in the test on K-562 leukemia. Moreover, the growth in the test on MALME-3M melanoma was 79%; with MDA-MB-231 breast it was 84.8%; in the test on SF-268 CNS, 50.9%; in the test on SF-295 CNS it was 27.8%; in the test on SF-539 CNS, 43.4%; in the test with UACC-257 melanoma it was 72.2%. Further, the growth in the test on M14 melanoma was 43.7%.

As to `COc1ccc(C(O)c2cc3c(N)c(C(=O)Nc4ccccc4)sc3nc2C)cc1` (configuration not stated), the growth with NCI-H23 lung was 29.7%; in the test on NCI-H226 lung, 51.1%; with NCI-H322M lung, 35.4%; with HOP-62 NSCLC, 18.8%; in the test with NCI-H460 lung it was 3.3% (active); with HOP-92 NSCLC, 30.3%. Besides, the growth was -55.9% (active) in the test with NCI-H522 lung; 13.4% with A549/ATCC NSCLC; 29.3% with 786-0 renal; -58.9% (active) in the test on COLO 205 colon; 2.39% (active) in the test with DU-145 prostate; 3.59% (active) with K-562 leukemia. The growth is 48.5% with MALME-3M melanoma; -11.2% (active) in the test with MDA-MB-231 breast; 28.3% in the test on SF-268 CNS; -13.3% (active) in the test with SF-295 CNS; -25.8% (active) in the test with SF-539 CNS; 49.4% with UACC-257 melanoma. Moreover, in the test on M14 melanoma, the growth was 14.3%.

As for `O=S(=O)(NCCNc1nccc(-c2c(-c3ccc(F)c(O)c3)nc3sccn23)n1)c1ccccc1`, the growth was 72.2% in the test with NCI-H23 lung; 99.8% in the test with NCI-H226 lung; 96.1% in the test on NCI-H322M lung; 98.9% in the test with HOP-62 NSCLC; 75.3% with NCI-H460 lung; 63.9% in the test on HOP-92 NSCLC. Besides, the growth in the test with NCI-H522 lung is 59.3%; with A549/ATCC NSCLC, 81.8%; in the test on 786-0 renal it was 113%; with COLO 205 colon, 33.9%; with DU-145 prostate, 77.5%; in the test with K-562 leukemia, 37.2%. The growth in the test on MALME-3M melanoma is 1.46% (active); with MDA-MB-231 breast, 51.6%; in the test with SF-268 CNS it was 84.5%; in the test on SF-295 CNS, 110%; with SF-539 CNS, 94.3%; in the test on UACC-257 melanoma, 16.2%. The growth in the test with M14 melanoma is 14.5%.

Take `O=C1CCCCCCCCC(O)C(O)CCCC(c2cccs2)O1` (configuration not stated): the growth in the test with NCI-H23 lung is 91%; in the test on NCI-H226 lung it was 99.5%; in the test on NCI-H322M lung, 113%; in the test on HOP-62 NSCLC, 87.6%; in the test on NCI-H460 lung, 106%; in the test on HOP-92 NSCLC, 82.7%. Further, the growth was 91.7% in the test with NCI-H522 lung; 82.7% in the test with A549/ATCC NSCLC; 98.8% with 786-0 renal; 108% in the test on COLO 205 colon; 117% with DU-145 prostate; 96% in the test on K-562 leukemia. Also, the growth is 107% in the test on MALME-3M melanoma; 84.8% in the test with MDA-MB-231 breast; 95.9% with SF-268 CNS; 93.7% with SF-295 CNS; 106% in the test on SF-539 CNS; 60.9% with UACC-257 melanoma. In addition, the growth in the test on M14 melanoma is 99.7%.

Turning to `c1ccc(Cn2nc3c(c2-c2ccccc2)-c2oncc2CC3)cc1`, the growth with NCI-H23 lung was 87.5%; in the test on NCI-H226 lung it was 103%; with NCI-H322M lung it was 113%; with HOP-62 NSCLC, 105%; in the test on NCI-H460 lung, 102%; with HOP-92 NSCLC it was 62.3%. Moreover, the growth is 76% in the test on NCI-H522 lung; 90.5% with A549/ATCC NSCLC; 105% with 786-0 renal; 113% with COLO 205 colon; 112% in the test with DU-145 prostate; 73.2% with K-562 leukemia. For the same compound, the growth in the test on MALME-3M melanoma is 89%; in the test with MDA-MB-231 breast it was 96.8%; in the test on SF-268 CNS it was 107%; in the test with SF-295 CNS it was 76.7%; in the test on SF-539 CNS, 110%; with UACC-257 melanoma it was 92.1%. Further, in the test with M14 melanoma, the growth was 98.2%.

For `CN1CCN(c2ccc(NC3=C(Cl)C(=O)c4ncccc4C3=O)cc2C#N)CC1`, the growth in the test on NCI-H23 lung is 51%; with NCI-H226 lung, 94%; in the test with NCI-H322M lung it was 103%; with HOP-62 NSCLC, 103%; in the test with NCI-H460 lung, 94.8%; in the test with HOP-92 NSCLC it was -61.4% (active). The growth in the test on NCI-H522 lung is -56.9% (active); in the test on A549/ATCC NSCLC, 110%; in the test with 786-0 renal it was 85.5%; in the test on COLO 205 colon it was 57.6%; with DU-145 prostate, 86.9%; in the test with K-562 leukemia, 2.83% (active). The growth is -69.4% (active) in the test on MALME-3M melanoma; -4.9% (active) in the test with MDA-MB-231 breast; 85.3% with SF-268 CNS; 115% in the test with SF-295 CNS; 91.6% in the test on SF-539 CNS; -46.5% (active) in the test with UACC-257 melanoma. For the same compound, in the test with M14 melanoma, the growth is 54%.

These data come from PubChem BioAssay (NCI).
